Screening data deposited in PubChem by National Center for Advancing Translational Sciences (NCATS).
In the library only some 12% were active in any assay of this set; here they are far more common.
G9a inh – blocks human histone lysine methyltransferase G9a; hit rate 8.8% among 350,000; AID 504332; Potency, µM (highest dose often 102 µM), for the others: at the highest dose activity, negative = inhibition, hits mostly inhibitors; Q96KQ7; G9a H3K9 monomethylation, AlphaScreen, 2 h; further: on the % scale 0 is the no-effect control and ±100 the full control effect; nearly all actives have a fitted effect of over 75% in size
Target sequence (Q96KQ7 913-1193 limits assumed): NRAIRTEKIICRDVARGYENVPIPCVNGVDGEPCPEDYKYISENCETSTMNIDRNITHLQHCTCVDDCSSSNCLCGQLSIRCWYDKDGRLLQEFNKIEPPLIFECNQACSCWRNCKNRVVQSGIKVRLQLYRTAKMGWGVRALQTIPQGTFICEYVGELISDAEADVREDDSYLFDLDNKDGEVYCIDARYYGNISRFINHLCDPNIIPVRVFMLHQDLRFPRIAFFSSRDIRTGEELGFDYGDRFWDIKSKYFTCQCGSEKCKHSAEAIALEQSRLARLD
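Readings reflect AlphaScreen signal from monomethyl-H3K9 antibody detection. HMT at 20 nM; substrate b-H3K9 500 nM; cofactor SAM 20 uM; 2 h RT reaction; compounds tested as titrations in qHTS with 15 min preincubation.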
BAZ2B inh – blocks human BAZ2B. Q9UIF8. AlphaScreen BAZ2B-H3K14Ac peptide displacement. Potency, µM (series often up to 114 µM), for the others: at the highest dose activity change, negative = inhibition, hits mostly inhibitors. hit rate 4.4% among 360,000. AID 504333; further: on the % scale 0 is the no-effect control and ±100 the full control effect; nearly all actives have a fitted effect of over 60% in size
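Complex of BAZ2B and biotin-H3K14Ac (50 nM apiece) forms over 30 min at RT, then faces library compounds up to 110 uM for another 30 min; AlphaScreen beads added, 20 min dark incubation, luminescence read.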
HP1b binding inh – blocks HP1-beta chromodomain binding to methylated histone tails; P83916; AlphaScreen HP1-beta / biotin-H3K9me3 peptide binding; Potency, µM (doses to about 114 µM), without a hit: top-dose activity change, negative = inhibition, usual class: inhibitors; hit rate 0.56% among 390,000; further: nearly all actives have a fitted effect of over 70% in size
Target sequence (P83916 whole entry, looked up): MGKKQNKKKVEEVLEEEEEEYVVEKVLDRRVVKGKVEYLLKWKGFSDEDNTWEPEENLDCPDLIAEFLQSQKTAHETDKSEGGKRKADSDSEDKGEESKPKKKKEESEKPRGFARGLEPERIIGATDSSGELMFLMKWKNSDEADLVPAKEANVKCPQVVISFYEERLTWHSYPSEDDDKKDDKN
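Compound inhibition of the preformed complex between 50 nM HP1-beta and 50 nM biotinylated H3K9me3 peptide was read by AlphaScreen. Buffer was PBS pH 7.4 with 0.01% Tween-20. Incubations ran 30 min at room temperature, with 10 ug/mL donor/acceptor beads.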
PLK1 PBD inh – inhibitors of human PLK1 polo-box domain binding | AID 720504 | Potency, µM, inactives show max response, negative = inhibition, hits mostly inhibitors | P53350 | Plk1 PBD binding of FITC phosphopeptide, fluorescence polarization | hit rate 2.8% among 360,000; further: series mostly up to about 57 µM; on the % scale 0 is the no-effect control and ±100 the full control effect; nearly all actives have a fitted effect of over 65% in size
JMJD2A Tudor inh – JMJD2A Tudor domain (human) inhibition | O75164 | AlphaScreen JMJD2A-Tudor / H3K4me3 peptide binding | hit rate 4.4% among 390,000 | Potency, µM (top dose mostly 114 µM), for inactives: at the highest dose activity change, negative = inhibition, most hits filed as inhibitors; further: on the % scale 0 is the no-effect control and ±100 the full control effect; nearly all actives have a fitted effect of over 50% in size
Sfp PPTase inh – Sfp phosphopantetheinyl transferase inhibition; Q9F4F7; Biochemical Sfp PPTase activity, qHTS; Potency, µM, for the others: largest response in the series, negative = inhibition, most hits filed as inhibitors; hit rate 3.5% among 310,000; AID 1490;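 further: the enzyme is Sfp with the accession as filed and its product quenches rhodamine fluorescence; 0% = enzyme reaction without inhibitor and -100% = no enzyme wells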
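Fluorescence-quenching assay: 15 nM Sfp-PPTase preincubated 15 min at room temperature with compound, then 5 uM rhodamine-CoA and 12.5 uM BHQ-2-labelled YbbR peptide added. Fluorescence (ex 525/em 598 nm) read at start and after 30 min; difference gives rate.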
* = called active by the depositor; u = inconclusive; x = not tested or not shown; ! = not active in a repeat; [ ] = remark or other dose. The call rests on the fitted dose curve; in most records, active means well fitted curve in the direction sought with a large enough effect; inconclusive means small, poorly fitted or top-dose-only effect, or another doubt; inactive means no such curve, though single readings can be large; an effect the other way counts as inactive or inconclusive. Potency means the concentration at half of the fitted maximal effect.

SMILES	G9a inh	BAZ2B inh	HP1b binding inh	PLK1 PBD inh	JMJD2A Tudor inh	Sfp PPTase inh
FC(F)(F)c1cccc(NC(=S)Nc2ccc(Cl)c(Cl)c2)c1	x	7%	31%	-4%	3%	-19%
COc1cc(OC)cc(C(=O)NNC(=O)CCC(=O)c2cccs2)c1	-6%	-16%	23%	-14%	0%	9%
O=C(CN1CCN(S(=O)(=O)c2ccccc2F)CC1)N1CCc2ccccc2C1	x	x	-26%	-6%	0.79µM*	x
CCOC(=O)c1ccc(NC(=O)c2c(NCc3cccs3)sc3c2CCCCC3)cc1	7.9µM*	u	-23%	x	56µM*	x
Cc1ccc(N)c(Cl)c1	x	x	x	x	x	11%
Cn1c(N)c(C(=O)Nc2ccc(-c3ccccc3)cc2)sc1=S	8.9µM*	50µM*	u	15µM*	50µM*	3.2µM*
CS(=O)(=O)c1ccc(S(=O)CC(=O)Oc2ccc(Cl)cc2)c([N+](=O)[O-])c1 (stereo not given)	6.3µM*	-2%	9%	3µM*	-5%	u
Cn1c(=NC(=O)COc2ccccc2)sc2ccccc21	u	-31%	33%	-8%	-9%	13%
O=C(Nc1cccc(-c2nc3ncccc3o2)c1)c1ccc2c(c1)OCO2	x	x	-14%[57 µM]	27µM*	u	x
Cc1cccc(NC(=S)NC2CC3CCCC(C2)N3Cc2ccccc2)c1C (stereo not given)	x	u	15%	-22%	-27%	-18%
N#Cc1ccccc1OCC(=O)Nc1cc(S(=O)(=O)N2CCCCC2)ccc1N1CCOCC1	x	x	17%	1%	-13%	x
O=C(CN1CCCCC1)Nc1c2c(nc3ccccc13)N(c1ccccc1)CC2	14µM*	56µM*	u	-8%	u	-24%
Cc1c(C)n(C)c2ccc(C(=O)N3CCN(c4ccccn4)CC3)cc12	u	u	-17%	-5%	u	-7%
COc1ccc(CCNC(=O)c2coc(=O)c(Br)c2)cc1	12%[0.501 µM]	-4%	22%	-8%	-16%	17%
CCN(CC)S(=O)(=O)c1ccc(C)c(NC(=S)N2CCN(c3ccccn3)CC2)c1	32µM*	-17%	-9%	30µM*	-27%	u
COc1ccc(N2CCN(C(=O)c3cnc(N4CCCC4)nc3C)CC2)cc1	-27%[12.7 µM]	-22%	38%	x	-11%	x
CCOc1ccc(CNS(=O)(=O)c2ccc3[nH]c4c(c3c2)CCCC4)cc1OC	u	45µM*	u	x	u	x
COc1ccc2sc(-c3ccc(S(C)(=O)=O)cc3)c(-c3ccc(SC)cc3)c2c1	x	x	36%	-10%	-26%	x
COc1ccc(NC(=O)CN(C)CC(=O)Nc2sc3c(c2C(N)=O)CCC3)cc1	50µM*	-4%	7%	u	-30%	x
CCN1CCCc2cc(CN(CCN3CCOCC3)C(=S)Nc3ccccc3OC)ccc21	25µM*	40µM*	-38%[57 µM]	-18%	40µM*	15%
COC(=O)c1ccc(CNC(=O)CN2C(=O)NC(Cc3ccccc3)(c3ccccc3)C2=O)cc1 (stereo not given)	x	x	x	1%	x	x
CCN(CC)c1ccc(/C=c2/sc3nnc(-c4ccccc4C)n3c2=O)cc1	-44%	-29%	4%	-26%	-23%	-6%
c1cncc(-c2nc(NCC3COc4ccccc4O3)c3ccccc3n2)c1 (stereo not given)	50µM*	-32%	1%	-17%	22%[11.4 µM]	u
CCCc1[nH]nc2c1C(c1ccc(OCCN3CCOCC3)c(OC)c1)C(C#N)=C(N)O2 (stereo not given)	u	-6%	28%	-16%	-7%	-13%
CN(Cc1ccccc1)C(=O)COC(=O)/C=C/c1ccco1	35µM*	x	u	-18%	u	35µM*
SMILES	G9a inh	BAZ2B inh	HP1b binding inh	PLK1 PBD inh	JMJD2A Tudor inh	Sfp PPTase inh
O=C(/C=C/c1ccco1)Nc1ccc(Cl)c(S(=O)(=O)N2CCOCC2)c1	50µM*	u	-13%	-17%	u	u
COc1ccccc1CNC(=O)C1CCN(c2nc3ccc(Cl)cc3[nH]2)CC1	0%[59 µM]	-1%	20%[57 µM]	x	-24%	x
CCOC(=O)c1ccc(NC(=O)c2cnn(-c3ccc(C)cc3C)c2C2CCN(C(=O)OC(C)(C)C)CC2)cc1	-27%[59 µM]	0%[57.1 µM]	21%	x	-23%	x
Cc1cccc(N2CCN(c3ccc(C(=O)O)cc3NC(=O)c3cccc(Cl)c3)CC2C)c1 (stereo not given)	-46%[59 µM]	u	-17%	x	56µM*	x
C/C(=N\NC(=O)c1ccc(F)cc1)c1ccccn1	u	10µM*	30%	2%	35µM*	9%
COC(=O)CCCC1=CC2=C(c3ccccc3)C(=O)C(C)(OC(=O)C3CCCC3)C(=O)C2=CN1Cc1ccco1 (stereo not given)	1%[12.7 µM]	71µM*	-6%	0%	u	56µM*!
Cc1ccc(/C=N\NC(=O)Cn2nnc3ccccc32)o1	89µM*	0%	33%	-2%	-8%	u
COCCSc1ccccc1C(=O)Nc1ccc(Cl)cc1	7.1µM*	u	20%	-12%	u	u
COc1ccc(-c2csc(N(CCCN3CCOCC3)C(=O)c3ccco3)n2)cc1	2%[59 µM]	u	u	-7%	100µM*	-22%
COc1cccc(C(=O)NNS(=O)(=O)c2ccc(C)cc2)c1	1%[59 µM]	-29%	44%	-8%	-7%	18%
NC(=O)c1c(NC(=O)CCCC(=O)O)sc2c1CCCCCC2	50µM*	2%	u	27µM*	-31%[57.1 µM]	79µM*
CC12CCC(=O)N1C(C(=O)Nc1nc(-c3ccc(F)cc3)cs1)CS2 (stereo not given)	-3%[59 µM]	-6%	0%	-9%	-14%	x
COc1cc(/C=C2\N=C(c3ccccc3)OC2=O)ccc1OC(C)=O	x	23%	6%	-12%	-12%	14%
O=C(O)CC1=C(O)C(=O)N(c2ccccc2)C1c1ccccc1 (stereo not given)	13µM*	9%	40%	-12%	-20%	-26%
COc1cccc(/C=N/Nc2nc(C)cc(=O)[nH]2)c1OC	14%	-36%	38%	-8%	-28%	56µM*
O=C(Nc1ccc(N2CCOCC2)c(Cl)c1)c1ccco1	-2%[2.33 µM]	3%	29%	-8%	-18%	4%
Cc1ccc(-c2cc(C(=O)Nc3ccc(S(=O)(=O)Nc4ncccn4)cc3)c3ccccc3n2)cc1	20%[59 µM]	8%	29%	u	-4%	0%
Cn1c(SCC(=O)N2c3ccccc3Sc3ccccc32)nnc1-c1ccco1	u	-7%	38%	-5%	-9%	-23%
Cc1ccc(C(=O)Nc2cccc(C(F)(F)F)c2)cc1NC(=O)c1c[nH]c2cc(C(F)(F)F)ccc2c1=O	x	x	47%	-3%	-9%	x
O=C(NCc1ccc(Cl)cc1)C1CCCN(c2ncnc3onc(-c4ccc(F)cc4)c23)C1 (stereo not given)	-2%[59 µM]	7%[57.1 µM]	35%	x	-10%	x
COc1ccc(/C=C/c2nc(S(=O)(=O)c3ccccc3)c(NCCCN(C)C)o2)cc1OC	79µM*	-6%	63%	u	-8%	2%
CC(=O)N1c2ccc(S(=O)(=O)NCCC(=O)NCCc3ccc(C)cc3)cc2CC1C (stereo not given)	2%[59 µM]	-16%	12%	30µM*	u	-1%
COCCSc1ccccc1C(=O)Nc1cc(C)on1	1.1µM*	u	u	u	-19%	32µM*
CN(C)c1nc(-c2ccc3c(c2)OCO3)nc2ccccc12	-2%[0.501 µM]	x	x	x	x	-27%
COc1ccc(NC(=O)Cc2noc3ccc(C)cc23)cc1Cl	2%[59 µM]	-18%	29%	x	-10%	x
